# Experimental data reported in the supplement of paper PMC6992640.
# Structures can show the parent of a compound that is named as a salt. ± gives the standard deviation of the averaged measurements.
# Experiments:
# Experiment in all cases: cell viability (% of vehicle); higher = less cytotoxic
# Conditions in all cases: 10 µM; 72 h
# HCI01 = test system: HCI01 (cells of a triple-negative basal-like breast cancer xenograft)
# HCI03 = test system: HCI03 (cells of an ER-positive luminal breast cancer xenograft)
# HCI09 = test system: HCI09 (cells of a triple-negative luminal androgen receptor type breast cancer xenograft)
# HCI11 = test system: HCI11 (cells of an ER-positive luminal breast cancer xenograft)
# HCI13 = test system: HCI13 (cells of an ER-positive luminal breast cancer xenograft)
# HCI16 = test system: HCI16 (cells of a triple-negative basal-like breast cancer xenograft)
# UCD52 = test system: UCD52 (cells of a triple-negative basal-like breast cancer xenograft)
# WHIM2 = test system: WHIM2 (cells of a triple-negative basal-like breast cancer xenograft)
# WHIM30 = test system: WHIM30 (cells of a triple-negative basal-like breast cancer xenograft)
# 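Note: PDX cells carrying CMV promoter-driven luciferase, viability read as total photon flux per second by IVIS imaging following D-luciferin, vehicle control 0.1% DMSO.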
SMILES,cell viability (HCI01),cell viability (HCI03),cell viability (HCI09),cell viability (HCI11),cell viability (HCI13),cell viability (HCI16),cell viability (UCD52),cell viability (WHIM2),cell viability (WHIM30)
O=S(=O)(O)NC1CCCCC1 [Cyclamic acid],91.4 ± 14,118,94.4 ± 2,91.9,58.1 ± 1.3,121,88.7 ± 18,104 ± 13,106 ± 5.2
Nc1nc(=O)c2ncn(COC(CO)CO)c2[nH]1 [Ganciclovir],63.1 ± 33,124,94.8 ± 2,97.9,112 ± 17,126,87.3 ± 5.8,93.5 ± 46,142.4 ± 1.3
O=S(=O)([O-])Oc1ccc(C(c2ccc(OS(=O)(=O)[O-])cc2)c2ccccn2)cc1.[Na+].[Na+] [Sodium Picosulfate],103 ± 33,119,102 ± 6,86.7,116 ± 6.3,117,90.71 ± 0.14,91.2 ± 20,101 ± 5.3
Cc1ccccc1N1C(=O)c2cc(S(N)(=O)=O)c(Cl)cc2NC1C (stereo not given) [Metolazone],121 ± 18,129,98.5 ± 8.3,57.9,132 ± 16,198,107 ± 1.9,103 ± 6.2,127 ± 13
NNC(=O)c1ccncc1.Nc1ccc(C(=O)O)c(O)c1 [Pasiniazid],94.9 ± 11,111,127 ± 61,122,182 ± 9.2,83.7,95.1 ± 3.1,80.5 ± 33,133 ± 5.1
Cc1cccc(C)c1OCC(=O)NC(Cc1ccccc1)C(O)CC(Cc1ccccc1)NC(=O)C(C(C)C)N1CCCNC1=O (stereo not given) [Lopinavir],83 ± 1.7,102,57.3 ± 20,88.4,93.7 ± 6.3,116,48 ± 4,73.6 ± 13,96.4 ± 16
Cc1cc(C)nc(NS(=O)(=O)c2ccc(N)cc2)n1 [Sulfamethazine],86 ± 14,88.9,101 ± 3.9,89.6,112 ± 6.1,114,91.9 ± 5.5,95.7 ± 21,132 ± 1.9
CCN(CCCc1ccccc1)CCCc1ccccc1.O=C(O)CC(O)(CC(=O)O)C(=O)O [Alverine Citrate],99.4 ± 3.5,95.5,104 ± 10,94.6,190 ± 4.8,118,59.9 ± 0.87,88.6 ± 4,102 ± 15
Nc1cc(C(Cl)=C(Cl)Cl)c(S(N)(=O)=O)cc1S(N)(=O)=O [Clorsulon],107 ± 17,108,125 ± 47,106,194 ± 11,169,116 ± 11,112 ± 14,152 ± 7.4
COc1nc(C)nc(Cl)c1NC1=NCCN1 [Moxonidine],102 ± 7.2,116,103 ± 15,115,98.9 ± 5.5,95.3,82.9 ± 13,116 ± 12,118 ± 8.7
COC(=O)Nc1nc2ccc(C(=O)c3ccc(F)cc3)cc2[nH]1 [Flubendazole],104 ± 3.6,103,103 ± 2.5,81.8,102 ± 8.7,140,80.3 ± 3.1,139 ± 36,106.1 ± 0.14
Cc1cn(C2CC(O)C(CO)O2)c(=O)[nH]c1=O (stereo not given) [Telbivudine],125 ± 3.9,128,141 ± 78,115,164 ± 67,99.4,95.5 ± 9.2,94.1 ± 16,124 ± 24
COc1ccc(C2CNC(=O)C2)cc1OC1CCCC1 (stereo not given) [Rolipram],130 ± 5.1,140,85.8 ± 11,106,175 ± 38,112,102 ± 18,101 ± 13,123 ± 19
CC(=CC(=O)OCCCCCCCCC(=O)O)CC1OCC(CC2OC2C(C)C(C)O)C(O)C1O (stereo not given) [Mupirocin],97.5 ± 17,129,86.5 ± 23,90.6,89.6 ± 9.9,101,84.2 ± 3.4,81.9 ± 12,113.3 ± 0.3
CC(C)CN(CC(O)C(Cc1ccccc1)NC(=O)OC1CCOC1)S(=O)(=O)c1ccc(N)cc1 (stereo not given) [Amprenavir (agenerase)],96.3 ± 11,99.1,85.6 ± 4.6,104,103 ± 7.5,115,56.8 ± 3.1,78.8 ± 8.7,112 ± 25
NCC1OC(OC2C(N)CC(N)C(OC3OC(CO)C(O)C(N)C3O)C2O)C(N)CC1O (stereo not given) [Tobramycin],112 ± 23,124,98.5 ± 5.4,83.1,58 ± 9.4,88,85.3 ± 6.8,122 ± 32,123 ± 5.3
N#Cc1ccc(C(c2ccc(C#N)cc2)n2cncn2)cc1 [Letrozole],111 ± 7.6,99.1,98.4 ± 3.9,102,88.2 ± 5.6,99.1,126 ± 15,73.7 ± 21,126 ± 8.4
C#C[C@]1(O)CC[C@H]2[C@@H]3CCC4=CCCC[C@@H]4[C@H]3C(=C)C[C@@]21CC [Desogestrel],94.9 ± 2.5,146,81 ± 11,87.2,41.5 ± 5.2,97.5,74.4 ± 2,64.2 ± 39,71.8 ± 53
"Cc1c(C(=O)Nc2ccc(N3CC(C)OC(C)C3)nc2)cccc1-c1ccc(OC(F)(F)F)cc1 (stereo not given) [LDE225 (NVP-LDE225,Erismodegib)]",98.3 ± 17,119,66.8 ± 2.4,80.7,69.7 ± 4.5,94.8,80.8 ± 1.8,97.5 ± 14,86.1 ± 7.6
CC1CCN(C(=O)CC#N)CC1N(C)c1ncnc2[nH]ccc12 (stereo not given),169 ± 6.3,143,81.1 ± 1.5,110,126 ± 11,151,136 ± 23,95.8 ± 7.4,160.4 ± 0.81

SMILES,cell viability (HCI01),cell viability (HCI03),cell viability (HCI09),cell viability (HCI11),cell viability (HCI13),cell viability (HCI16),cell viability (UCD52),cell viability (WHIM2),cell viability (WHIM30)
Nc1nccs1 [Aminothiazole],147 ± 24,105,101 ± 3.2,117,98.3 ± 7.8,136,91.8 ± 5.1,116 ± 5.8,105 ± 18
CC(C(=O)O)c1ccc2c(c1)CC(=O)c1ccccc1S2 (stereo not given) [Zaltoprofen],124 ± 32,120,95.5 ± 26,103,134 ± 6.7,112,77.9 ± 11,98 ± 13,82.8 ± 5.6
CN(C)CCc1c[nH]c2ccc(CC3COC(=O)N3)cc12 (stereo not given) [Zolmitriptan],86.8 ± 19,134,107 ± 11,96,119 ± 21,107,94.8 ± 8.3,86.6 ± 2.1,131 ± 11
NC(CO)(CO)CO.O=C(c1ccccc1)c1ccc2n1CCC2C(=O)O (stereo not given) [Ketorolac tromethamine salt],123 ± 15,174,146 ± 70,102,122 ± 26,131,145.6 ± 0.93,130 ± 15,116 ± 4.2
O=C([O-])Cc1ccccc1Nc1c(Cl)cccc1Cl.[K+] [Diclofenac Potassium],117 ± 9.3,106,100 ± 24,100,65.9 ± 1.7,114,73.8 ± 2.9,109 ± 28,117 ± 39
O=C1NC([O-])=NC1(c1ccccc1)c1ccccc1.[Na+] [Phenytoin sodium],97.2 ± 10,142,96.6 ± 14,101,104 ± 9.4,114,91.6 ± 8.2,105 ± 7.8,118 ± 8.7
CCCN1CCCCC1C(=O)Nc1c(C)cccc1C.Cl.O (stereo not given) [Ropivacaine hydrochloride monohydrate],86.9 ± 16,116,105 ± 16,96.1,110.3 ± 0.64,117,96.2 ± 12,90.8 ± 14,100 ± 9.1
CC(C)(C)c1cc(C(C)(C)C)c(NC(=O)c2c[nH]c3ccccc3c2=O)cc1O [Ivacaftor (VX-770)],41.4 ± 24,83.8,18.7 ± 3.1,139,29.5 ± 4.1,121,97.2 ± 20,34.4 ± 0.58,200 ± 19
CCCN(CCC)C(=O)C1=Cc2ccc(-c3ccc(C(=O)N4CCCC4)cc3)cc2NC(=N)C1 [Motolimod (VTX-2337)],100 ± 41,97.5,32.1 ± 0.89,63.6,76.6 ± 7,105,66 ± 3.8,71 ± 15,100 ± 12
Cc1cc(C=CC#N)cc(C)c1Nc1ccnc(Nc2ccc(C#N)cc2)n1 [Rilpivirine],122 ± 9.4,111,96.5 ± 4.4,96.3,122 ± 0.84,83.9,85.5 ± 8.7,93.7 ± 11,110 ± 28
CC(O)C1C(=O)N2C(C(=O)OCOC(=O)C(C)(C)C)=C(SC3CN(C4=NCCS4)C3)C(C)C12 (stereo not given) [Tebipenempivoxil],130 ± 21,110,142 ± 85,115,101 ± 34,89.7,97.2 ± 11,112 ± 53,133 ± 17
CCN(CC)C(=S)SSC(=S)N(CC)CC [Disulfiram],140 ± 49,75.8,71.6 ± 4.1,66.5,90 ± 5.2,92.3,82.3 ± 8.8,102 ± 8,115 ± 14
CC1(C)SC2C(NC(=O)Cc3ccccc3)C(=O)N2C1C(=O)[O-].[Na+] (stereo not given) [Penicillin G Sodium],170 ± 78,105,91.8 ± 20,105,70.7 ± 9.5,111,99.7 ± 20,108 ± 14,109 ± 5.6
CS(=O)(=O)O.Cc1ccc(NC(=O)c2ccc(CN3CCN(C)CC3)cc2)cc1Nc1nccc(-c2cccnc2)n1 [Imatinib Mesylate (STI571)],157 ± 24,86.7,67.7 ± 12,69.7,91.3 ± 11,99,67.8 ± 1.8,88.9 ± 6.2,114 ± 18
CC(C)(Oc1ccc(Cl)cc1)C(=O)O [Clofibric Acid],109 ± 22,119,79.6 ± 22,99.3,94.8 ± 9.6,97.8,81.1 ± 14,93.3 ± 20,109.5 ± 0.67
CN1CCC(=C2c3ccccc3CCn3c(C=O)cnc32)CC1 [Alcaftadine],94.1 ± 31,117,94.3 ± 18,86.9,120 ± 20,124,92.4 ± 10,97.9 ± 3.4,114 ± 6.9
COc1cc(C=CC(=O)CC(=O)C=Cc2ccc(O)c(OC)c2)ccc1O [Curcumin],94.5 ± 54,135,69.3 ± 40,51,98.4 ± 44,110,127 ± 22,145 ± 53,197 ± 9.6
COc1ccc(-c2ccc3cc(C(=O)O)ccc3c2)cc1C12CC3CC(CC(C3)C1)C2 [Adapalene sodium salt],115 ± 29,81.9,114 ± 37,98.3,183 ± 2.4,158,157 ± 19,104 ± 10,96.8 ± 6.8
Cl.NC(N)=NC(N)=NCCc1ccccc1 [Phenformin HCl],117 ± 7.8,114,53.2 ± 5.3,110,58.8 ± 5.4,94.6,78.7 ± 3.6,95.4 ± 15,90.3 ± 11
CS(=O)(=O)OCCCCOS(C)(=O)=O [Busulfan],99.951 ± 0.028,115,117 ± 7.2,105,109 ± 4.9,108,81.4 ± 3.8,97.6 ± 4,143 ± 10
